Inconclusive results are not listed. Unmarked numbers belong to inactive results. Activity calls are given as the source filed them. The call rests on the fitted dose curve.
Potency means the concentration at half of the fitted maximal effect.

The nature of this assay: S16 Schwann cell PMP22 intronic element beta-lactamase assay (AID 624044). Further: nearly all actives have a fitted effect of over 15% in size. The settings on record: S16 rat Schwann cells, PMP22 element beta-lactamase FRET, 24 h; series mostly up to 38.3 µM; ratio activity, negative = inhibition: at the top concentration. An excerpt:
Description: Charcot-Marie-Tooth-Association [CMTA] National Center for Advancing Translational Sciences [NCATS] Charcot-Marie-Tooth (CMT) disease was first characterized by Jean-Martin Charcot and Pierre Marie in France and, independently, by Howard Henry Tooth in England in 1886. CMT is one of the most common inherited neurological diseases, affecting approximately 1 in 2,500 Americans. […] The most prevalent type of CMT is known as CMT1A and caused by a duplication of the PMP22 gene which leads to over-expression of this protein. PMP22 is a glycosylated intrinsic membrane protein accounting for 2-5% of the myelin protein content, and its over-expression results in demyelination and subsequently axonal loss. A pair of cellular transcription-based assays was developed in the S16 rat Schwann cell lines (Hai, M., et al., 2002) stably transfected with orthogonal reporters - firefly luciferase (Fluc) and beta-lactamase (beta-Lac) - whose expression is driven by an intronic regulatory element of the PMP22 gene (Jones, E.A., et al., 2011) to recapitulate endogenous expression of PMP22. The current assay employs Blac as a reporter of PMP22 expression. A comprehensive library of approved drugs, the NCGC Pharmaceutical Collection (Huang, R., et al., 2011), was screened in the cross-validating platform of the orthogonal reporter assays to identify drug modulators inhibitory towards PMP22 expression. A set of counter-screens was devised to address non-specific activity of the library. An ATP-dependent CellTiter-Glo assay (developed by Promega Corp) was utilized to control cell viability. In addition, biochemical Fluc enzyme assay was performed to assess direct inhibition of the Fluc enzymatic activity. References Hai, M., Muja, N., DeVries, G.H., Quarles, R.H. and Patel, P.I. Comparative analysis of Schwann cell lines as model systems for myelin gene transcription studies. J Neurosci Res, 2002. 69(4): pp 497-508 Huang, R., Southall, N., Wang, Y., Yasgar A., Shinn P., Jadhav, A. , Nguyen, D.-T. and Austin, C.P., The NCGC pharmaceutical collection: a comprehensive resource of clinically approved drugs enabling repurposing and chemical genomics. Sci Transl Med, 2011. 3(80): p. 80ps16.
S16 Schwann cell PMP22 intronic element beta-lactamase assay The beta-Lac-expressing S16 cells were seeded in black clear-bottom 1536 well plates at between 500-750 cells/6uL in DMEM medium containing 10% FBS, w/o phenol red. After overnight incubation at 37 degree Celsius/5% C02, 23 nL of compounds or DMSO were delivered to each well using a pin tool, followed by 24h-incubation at 37 degree Celsius/5% C02. Then one microl of LiveBLAzer FRET B/G detection mix (Invitrogen) was added to each well. An EnVision plate reader (PerkinElmer) was used to detect the dual beta-Lac output composed of fluorescence at 460nm for beta-Lac expression and FRET at 535nm for cell viability. The % signal at 535 nm was scaled to a full range of DMSO and zero and then normalized using the maximum response observed in the screen as 100% activity. The % signal at 460nm was normalized to the average readings of potassium clavulanate (a positive control) - treated cells relative to DMSO-treated cells (0% Activity). The concentration-effect curves were then classified based on curve quality (r2), response magnitude and degree of measured activity.
Consider `C[C@]12C=CC(=O)C=C1CC[C@@H]1[C@@H]2CC[C@@]2(C)[C@H]1CC[C@]2(C)O`, for which the “ratio activity, negative = inhibition” value was -6.18%.
With `CNC(=O)Oc1cccc2ccccc12`, the “ratio activity, negative = inhibition” value was 4.79%.
`CCCCCCCCCCCC[N+](C)(C)CCOc1ccccc1`: the “ratio activity, negative = inhibition” value is -19.3%.
Same read-out and setting: with `CC(C)NCC(O)c1ccc(N)c(C#N)c1` (centres undefined) the figure was 3.12%; with `CCC1(CC)C(=O)NC(=O)NC1=O`, -0.237%.
On the same count and under the same terms, the same measure for `C#C[C@]1(O)CC[C@H]2[C@@H]3CCC4=CC(=O)CCC4=C3C=C[C@@]21CC`: -11.7%; for `CC(Cc1ccccc1)NCc1ccccc1Cl` (centres undefined): -4.31%.
With `CN1C(=O)CN=C(c2ccccc2)c2cc([N+](=O)[O-])ccc21`, the “ratio activity, negative = inhibition” value was -20.1%.
On the same count and under the same terms, with `C=CCOC(Cn1ccnc1)c1ccc(Cl)cc1Cl` (centres undefined) the figure was -15.7%; with `CC(C)(C)OC(=O)c1ncn2c1[C@@H]1CCCN1C(=O)c1c(Br)cccc1-2`, -0.254%; with `Clc1ccc(CO/N=C(\Cn2ccnc2)c2ccc(Cl)cc2Cl)c(Cl)c1`, -12.2%.
Same read-out and setting: the same measure for `COP(=O)(OC)C(O)C(Cl)(Cl)Cl` (centres undefined): -24.4%.
On the same count and under the same terms, with `CC[C@]1(O)CC[C@H]2[C@@H]3CCC4=CCCC[C@@H]4[C@H]3CC[C@@]21C` the figure was -25.8%.
For `COc1ccc(CN2CCNCC2)c(OC)c1OC`, the “ratio activity, negative = inhibition” value was -10.7% [at 17.1 µM].
Same read-out and setting: the same measure for `CC(C)[N+](C)(CCC(C(N)=O)(c1ccccc1)c1ccccc1)C(C)C`: 4.3% [at 17.1 µM]; for `O=C(O)c1nn(Cc2ccc(Cl)cc2Cl)c2ccccc12`: 7.36%.
Still for that read-out and setting: with `CCCCCCCCC(=O)NCc1ccc(O)c(OC)c1` the figure was -4.04%.
`NC(N)=NN=C(/C=C/c1ccc([N+](=O)[O-])o1)/C=C/c1ccc([N+](=O)[O-])o1`: the Potency was 9.99 µM (active).
Same read-out and setting: the same measure for `COP(=O)(OC)OC=C(Cl)Cl`: 15.8 µM (active).
For the molecule `Cc1ccc(N=CN(C)C=Nc2ccc(C)cc2C)c(C)c1`, the “ratio activity, negative = inhibition” value was -10.1%.
`NC(=O)OCCCc1ccccc1`: the “ratio activity, negative = inhibition” value is 0.354%.
As for `CCN(CC)CCOC(=O)C(C)(c1ccccc1)c1ccccc1`, the “ratio activity, negative = inhibition” value is -12.3%.
With `CCCCCCCCCCCCCCCC[n+]1ccccc1`, the Potency was 12.6 µM (active).
With `Nc1ccc(N)cc1`, the “ratio activity, negative = inhibition” value is 0.353%.

For the origin of these results see PubChem BioAssay (NCATS).
